Measurements taken from PubChem BioAssay (NCATS).
Records with an inconclusive call do not appear. A call without a number means that no potency is given here. Activity calls are given as the source filed them. Calls follow the shape of the dose curve; as a rule, active = well fitted cell-killing curve with a large enough effect; inconclusive = small, poorly fitted or top-dose-only effect, or effect the other way; inactive = no such curve, though single readings can be large or run the other way.

Assays:
[1] = Quantitative High-Throughput drug screen in 47 multiple myeloma cell lines against the NCATS MIPE library collection: JIM1_ECACC cell viability assay (AID 1918964; also: potency is read from the fitted curve at half-maximal effect)
Method in brief: (§1)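 qHTS of the MIPE 4.0 collection: 500 myeloma cells/well, 48 h drug exposure at 37C in 5% CO2, then CellTiter-Glo for 5 min at room temperature before luminescence reading.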

[2] = Quantitative High-Throughput drug screen in 47 multiple myeloma cell lines against the NCATS MIPE library collection: INA6_PLB cell viability assay (AID 1918965; also: nearly all actives have a fitted effect of over 55% in size; also: potency is read from the fitted curve at half-maximal effect)
Method in brief: (§2)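 Myeloma cell lines, 500 cells per well, exposed to MIPE 4.0 library compounds for 48 h at 37C, 5% CO2. Viability from ATP by CellTiter-Glo luminescence; normalised to DMSO (100%) and media-only (0%) wells.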

[3] = Quantitative High-Throughput drug screen in 47 multiple myeloma cell lines against the NCATS MIPE library collection: H1112_PLB cell viability assay (AID 1918967; also: nearly all actives have a fitted effect of over 30% in size; also: potency is read from the fitted curve at half-maximal effect)
Method in brief: as §1

[4] = Quantitative High-Throughput drug screen in 47 multiple myeloma cell lines against the NCATS MIPE library collection: Karpas25_ECACC cell viability assay (AID 1918968; also: nearly all actives have a fitted effect of over 35% in size; also: potency is read from the fitted curve at half-maximal effect)
Method in brief: as §1

[5] = Quantitative High-Throughput drug screen in 47 multiple myeloma cell lines against the NCATS MIPE library collection: KMS27_JCRB cell viability assay (AID 1918970); also: nearly all actives have a fitted effect of over 30% in size; also: potency is read from the fitted curve at half-maximal effect
Method in brief: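 Luminescent ATP read-out (CellTiter-Glo, 5 min at room temperature) after 48 h compound exposure of 500 KMS27_JCRB cells per well; DMSO wells define full viability and media-only wells zero.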

[6] = Quantitative High-Throughput drug screen in 47 multiple myeloma cell lines against the NCATS MIPE library collection: KMS12PE_JCRB cell viability assay (AID 1918972); also: nearly all actives have a fitted effect of over 30% in size; also: potency is read from the fitted curve at half-maximal effect
Method in brief: as §2

[7] = Quantitative High-Throughput drug screen in 47 multiple myeloma cell lines against the NCATS MIPE library collection: KMS12BM_JCRB cell viability assay (AID 1918971); also: nearly all actives have a fitted effect of over 35% in size; also: potency is read from the fitted curve at half-maximal effect
Method in brief: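 Steps: seed 500 cells per well; pin-transfer MIPE 4.0 library; incubate 48 h at 37C, 5% CO2, humidified; add CellTiter-Glo, 5 min room temperature; read luminescence.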

[8] = Quantitative High-Throughput drug screen in 47 multiple myeloma cell lines against the NCATS MIPE library collection: JJN3_DSMZ cell viability assay (AID 1918966; also: nearly all actives have a fitted effect of over 50% in size; also: potency is read from the fitted curve at half-maximal effect)
Method in brief: as §1

[9] = Quantitative High-Throughput drug screen in 47 multiple myeloma cell lines against the NCATS MIPE library collection: KMS21BM_JCRB cell viability assay (AID 1918974); details: ATP luminescence, 48 h; viability: at 45.8 µM (top of the series) unless noted
Method in brief: as §1

[10] = Quantitative High-Throughput drug screen in 47 multiple myeloma cell lines against the NCATS MIPE library collection: KMS20_JCRB cell viability assay (AID 1918973); also: nearly all actives have a fitted effect of over 45% in size
Method in brief: as §1

Row | SMILES | Potency [1] | Potency [2] | Potency [3] | Potency [4] | Potency [5] | Potency [6] | Potency [7] | Potency [8] | viability [9] | Potency [10]
1 | OCCC#Cc1nc(-c2ccc(F)cc2)c(-c2ccncc2)n1CCCc1ccccc1 | 13.2 µM (active) | 26.4 µM (active) | 5.9 µM (active) | 16.6 µM (active) | 23.5 µM (active) | 18.7 µM (active) |  |  |  | 
2 | CC(C)C[C@H](NC(=O)[C@@H](O)[C@H](N)Cc1ccccc1)C(=O)O | inactive | 20.9 µM (active) | 20.9 µM (active) | 20.9 µM (active) |  | inactive | 23.5 µM (active) |  |  | 
3 | COc1nc(-c2ccc3c(c2)OCO3)n(-c2ccc(NC(=O)CSc3ccccc3)cc2)n1 | inactive | inactive | inactive | inactive | inactive | inactive |  |  |  | 
4 | COCC(=O)NCC=Cc1ccc2ncnc(Nc3ccc(Oc4ccc(C)nc4)c(C)c3)c2c1 | 16.6 µM (active) | 10.5 µM (active) |  | 6.62 µM (active) |  | 16.6 µM (active) |  | 23.5 µM (active) |  | 
5 | CN1CCN(CCCN2c3ccccc3Sc3ccc(C(F)(F)F)cc32)CC1 | inactive | 9.35 µM (active) | 7.43 µM (active) | 4.18 µM (active) |  | inactive | inactive |  |  | 
6 | CCc1ccc(CCOc2ccc(CC3SC(=O)NC3=O)cc2)nc1 (stereo unspecified) | inactive | inactive | inactive | inactive | inactive | inactive |  |  |  | 
7 | CCC(C)(C)C(=O)O[C@H]1C[C@@H](C)C=C2C=C[C@H](C)[C@H](CC[C@@H]3C[C@@H](O)CC(=O)O3)[C@H]21 | 7.43 µM (active) | 14.8 µM (active) | 18.7 µM (active) | 18.7 µM (active) | 6.62 µM (active) | 5.9 µM (active) |  |  |  | 
8 | Cc1cc(-c2ccc(CC(=O)Nc3ccc(-c4cccnc4)cc3)cc2)ccn1 | 20.9 µM (active) | 13.2 µM (active) | 18.7 µM (active) | 18.7 µM (active) | 16.6 µM (active) | 14.8 µM (active) | 18.7 µM (active) |  |  | 
9 | OCCn1cc(-c2cnc3nnn(Cc4ccc5ncccc5c4)c3n2)cn1 | inactive | inactive | inactive | 14.8 µM (active) | inactive | 20.9 µM (active) | 18.7 µM (active) |  |  | 
10 | CC(c1cc2ccccc2s1)N(O)C(N)=O (stereo unspecified) | inactive | inactive | inactive | inactive | inactive | inactive |  |  |  | 
11 | CNC(=O)c1ccc(C)c(-n2c(C)cc(OCc3ccc(F)cc3F)c(Br)c2=O)c1 | 23.5 µM (active) | 16.6 µM (active) | 7.43 µM (active) | 8.33 µM (active) |  | 18.7 µM (active) | 20.9 µM (active) |  |  | 
12 | Cc1c(CCOc2ccc(C(=O)O)cc2)c2cc(Cl)ccc2n1C(c1ccccc1)c1ccccc1 | inactive | inactive | inactive | 20.9 µM (active) |  | inactive | 16.6 µM (active) |  |  | 
13 | NS(=O)(=O)c1cc2c(cc1Cl)NC=NS2(=O)=O | inactive | inactive | inactive | inactive |  | inactive |  |  | 201% (active) | 
14 | NC(=O)c1cnccn1 | inactive | inactive |  | inactive | inactive |  |  | inactive |  | 
15 | CCCc1nc2c(C)cc(-c3nc4ccccc4n3C)cc2n1Cc1ccc(-c2ccccc2C(=O)O)cc1 | 0.0026 µM (active) |  | inactive | inactive | 4.18 µM (active) |  | inactive |  |  | 
16 | CN(C)c1ccc(C2Nc3ccc4ccccc4c3C3=C2C(=O)CC(C)(C)C3)cc1Br (stereo unspecified) | 0.0019 µM (active) |  | 5.26 µM (active) | 5.9 µM (active) |  | 5.9 µM (active) |  | 11.8 µM (active) |  | 
17 | O=c1n(CCCN2CCN(c3cccc(Cl)c3)CC2)nc2ccccn12 | inactive |  | inactive |  | inactive |  |  |  |  | inactive
18 | CCCC(CCC)C(=O)O | inactive | inactive |  |  | inactive | inactive | inactive |  |  | 
19 | O=C(c1cc(Cc2n[nH]c(=O)c3ccccc23)ccc1F)N1CCN(C(=O)C2CC2)CC1 | inactive | 16.6 µM (active) |  |  |  |  | inactive |  |  | 
20 | COc1cc(Oc2ccnc3cc(OC)c(OC)cc23)ccc1NC(=O)NC(C)c1nccs1 (stereo unspecified) | 0.105 µM (active) |  |  | 23.5 µM (active) | 5.9 µM (active) |  |  |  |  | 
21 | OC[C@H](Cc1ccccc1)Nc1nc(Oc2ccc3c(c2)CCC3)nc2c1ncn2Cc1ccc(-c2ccccc2)cc1 | inactive |  |  |  |  | inactive |  |  |  | 
22 | Cc1cc(C=c2sc3nc4ccccc4n3c2=O)c(C)n1-c1ccccc1 | inactive |  | inactive | inactive | inactive | inactive |  | 4.18 µM (active) |  | 
23 | CCc1cncnc1N1CCN(Cc2nc3ccc(C(F)(F)F)cc3[nH]2)CC1 | inactive | 10.5 µM (active) |  | 5.26 µM (active) |  | 2.09 µM (active) | 14.8 µM (active) |  |  | 
24 | O=C(Nc1nc2ccccc2n1CCN1CCOCC1)c1cccc([N+](=O)[O-])c1 | 5.26 µM (active) |  | inactive | inactive |  |  |  | 20.9 µM (active) |  | 
